# In ChEMBL document CHEMBL3988442, “University of Dundee, Small-Polar-MMV Screening Library” (2021):
# The whole screen tested about 69,000 compounds, of which about 1,000 (1.4%) showed an effect of 50% or more. The entries come from a sample that favours strong results as a whole.
# System: Leishmania donovani
# Test: Leishmania intramacrophage assay
# Format: functional, organism-based
# Set-up: scale not given: in the data most compounds retested in dose-response had high values
smiles,measurement,setting,value
CCOC(=O)c1ccc(NC(=O)c2cc3c([nH]c2=O)CCCC3)cc1,Percent Effect,"30.3 µM, […]",34.55%
Fc1cccc(Nc2nc(N3CCCC3)nc3c2CNCC3)c1,Percent Effect,"30.3 µM, […]",99.78%
CN1CCCN(C(=O)c2csc(-c3ccc(C(F)(F)F)cc3)n2)CC1,Percent Effect,"30.3 µM, […]",-34.88%
CCc1nc(C2CCCN2CCC(=O)N2CCc3ccccc32)no1 (stereo unspecified),Percent Effect,30 µM,-5.363%
Cc1cc(C(=O)Nc2nnn[nH]2)ccc1I,Percent Effect,"30.3 µM, […]",2.496%
O=C(O)C(F)(F)F.O=C(O)C(F)(F)F.O=C(O)C(F)(F)F.c1cncc(COCc2cncc3c2CCN(Cc2ccoc2)C3)c1,Percent Effect,"30.3 µM, […]",3.293%
Cc1cc(C(=O)N2CCc3nc(N4CCCC4)nc(C)c3CC2)c(C)o1,Percent Effect,"30.3 µM, […]",44.41%
Cc1nc(N2CCCC2)nc2c1CCN(C(=O)c1ccoc1C)CC2,Percent Effect,"30.3 µM, […]",54.38%
Cc1nc(N2CCCC2)nc2c1CCN(C(=O)N1CCCC1)CC2,Percent Effect,"30.3 µM, […]",-2.559%
CCn1ccc(C(=O)N2CCCC2(C)c2nc(C)cc(N(C)C)n2)n1 (stereo unspecified),Percent Effect,"30.3 µM, […]",26.06%
CC(C)CNC(=O)C(C)N1CCN(C2CCN(C(C)C)CC2)CC1 (stereo unspecified),Percent Effect,"30.3 µM, […]",19.26%
CCC(=O)N1CCC(c2nc(C)c3c(n2)N(C)CCC3)CC1,Percent Effect,"30.3 µM, […]",31.8%
CCN(CC)C(=O)CN1CCC(c2nc(C)c3c(n2)N(C)CCC3)CC1,Percent Effect,"30.3 µM, […]",-13.08%
CCN(CC)C(=O)CN1CCCC(c2nc(C)c3c(n2)N(C)CCC3)C1 (stereo unspecified),Percent Effect,"30.3 µM, […]",94.66%
CS(=O)(=O)NCC1CCCN(C(=O)Nc2cccnc2N2CCCC2)C1 (stereo unspecified),Percent Effect,"30 µM, 30.03 µM",4.026%
CS(=O)(=O)NC1CCCN(C(=O)Nc2cccnc2)C1 (stereo unspecified),Percent Effect,30 µM,-4.572%
CS(=O)(=O)NC1CCCN(C(=O)Nc2cccnc2N2CCCC2)C1 (stereo unspecified),Percent Effect,"30.3 µM, […]",64.13%
CCOCc1cncc2c1CCN(C(=O)c1cscn1)C2.O=C(O)C(F)(F)F,Percent Effect,"30.3 µM, […]",5.62%
Cc1ccc(C(=O)NC2CCN(C(C)C)C2)c(=O)[nH]1 (stereo unspecified),Percent Effect,"30.3 µM, […]",39.11%
Cc1ccc(C(=O)NC2CCCN(S(C)(=O)=O)C2)c(=O)[nH]1 (stereo unspecified),Percent Effect,"30.3 µM, […]",4.219%
Cc1ccc(C(=O)NC2CCN(S(C)(=O)=O)CC2)c(=O)[nH]1,Percent Effect,"30.3 µM, […]",59.71%
CNC(=O)C1CN(c2cc(C)ncn2)CCN1Cc1ccccc1 (stereo unspecified),Percent Effect,"30.3 µM, […]",-5.457%
CCOC(=O)N1CCN(C(=O)c2cc(-c3ccccc3F)on2)CC1,Percent Effect,"30.3 µM, […]",-28.98%
CCOC(=O)N1CCN(C(=O)c2cc(-c3ccc(C)cc3)on2)CC1,Percent Effect,"30.3 µM, […]",67.95%
CCOC(=O)N1CCN(C(=O)c2cc(-c3ccc(Cl)cc3Cl)on2)CC1,Percent Effect,"30.3 µM, […]",18.25%
Cn1cc(C(=O)N2CC[C@@H]3[C@@H]2CCN3c2ncc(F)cn2)cn1.O=C(O)C(F)(F)F,Percent Effect,"30.3 µM, […]",4.387%
Cc1ccsc1CNC(=O)c1ccc(N2CCOC2=O)cc1,Percent Effect,"30.3 µM, […]",-0.1452%
COc1cccc(COC(C)C(=O)N(C)Cc2nnc3n2CCC3)c1 (stereo unspecified),Percent Effect,"30.3 µM, […]",-15.17%
Cc1cc(C(=O)NC(COCC(C)C)c2ccco2)no1 (stereo unspecified),Percent Effect,"30.3 µM, […]",10.39%
COc1ncc(CN(CCN(C)C)Cc2ccc(C)s2)cn1,Percent Effect,"30.3 µM, […]",1.942%
CCNc1ncc(CN(CCN(C)C)Cc2ccc(C)s2)cn1,Percent Effect,"30.3 µM, […]",7.089%
CCc1ccc(CN(CCN(C)C)Cc2ccc(C)s2)nc1,Percent Effect,"30.3 µM, […]",60.62%
CN(C)C(=O)COCC1CN(Cc2ccoc2)Cc2ncn(C)c21.O=C(O)C(F)(F)F.O=C(O)C(F)(F)F (stereo unspecified),Percent Effect,"30.3 µM, […]",13.81%
O=C(NCC(F)(F)C(F)F)c1ccncc1,Percent Effect,"30.3 µM, […]",-13.6%
O=C(NCC(F)(F)F)c1ccncc1,Percent Effect,"30.3 µM, […]",80.67%
O=C(NCC(F)(F)C(F)F)c1cccnc1,Percent Effect,"30.3 µM, […]",3.821%
CCC(C)N(Cc1cccnc1)Cc1cc2c(cc1Cl)OCO2 (stereo unspecified),Percent Effect,"30.3 µM, […]",69.06%
CCC(C)N(Cc1cccnc1)Cc1cc2c(cc1OC)OCO2 (stereo unspecified),Percent Effect,"30.3 µM, […]",16.2%
CCC(C)N(Cc1cccnc1)Cc1ccc2c(c1)OCCO2 (stereo unspecified),Percent Effect,"30.3 µM, […]",27.15%
CC(C)CN1C(=O)CC(N2CCN(c3ccc(F)cc3)CC2)C1=O (stereo unspecified),Percent Effect,"30.3 µM, […]",-25.93%
CC(C)NC(=O)c1nc(Cn2c(C(F)(F)F)nc3ccccc32)no1,Percent Effect,"30.3 µM, […]",55.95%
CC(C)NC(=O)c1nc(Cn2c(C(F)F)nc3ccccc32)no1,Percent Effect,"30.3 µM, […]",-22.55%
O=C(NC1CC1)c1nc(Cn2c(C(F)F)nc3ccccc32)no1,Percent Effect,"30.3 µM, […]",-15.36%
CCc1nnc2n1CCN(CC(O)c1ccc3c(c1)OCCO3)C2 (stereo unspecified),Percent Effect,30 µM,-7.197%
CN(C)S(=O)(=O)N1CCN(C(=O)OC(C)(C)C)CC12CCCCC2,Percent Effect,"30.3 µM, […]",5.768%
CC(C)(C)OC(=O)N1CCN(S(C)(=O)=O)C2(CCCCC2)C1,Percent Effect,"30.3 µM, […]",27.8%
CC(C)(C)OC(=O)N1CCN(S(=O)(=O)CCCC#N)C2(CCCCC2)C1,Percent Effect,"30.3 µM, […]",52.1%
CN1CCN(CC2(O)CCCN(S(=O)(=O)c3cn[nH]c3)CC2)CC1 (stereo unspecified),Percent Effect,"30.3 µM, […]",4.995%
Cc1ccc(CN2CCN(Cc3nccn3C)[C@H]3CS(=O)(=O)C[C@H]32)o1,Percent Effect,"30.3 µM, […]",16.96%
CC(C)n1cc(N2Cc3nc(N4CCOCC4)ncc3C2=O)cn1,Percent Effect,"30.3 µM, […]",32.93%
CCn1cc(N2Cc3nc(N4CCOCC4)ncc3C2=O)cn1,Percent Effect,"30 µM, 30.03 µM",-6.754%
Cn1cc(N2Cc3nc(N4CCOCC4)ncc3C2=O)cn1,Percent Effect,"30.3 µM, […]",59.37%
CN(C)Cc1ccc(C(N)=O)cc1NC(=O)c1cccc(C#N)c1,Percent Effect,"30.3 µM, […]",0.5381%
CC(=O)N1CCC(Cc2cccc(-c3ccnn3C)n2)CC1,Percent Effect,"30.3 µM, […]",7.143%
CN(CCNC(=O)Nc1nccs1)Cc1ccc(F)cc1,Percent Effect,"30.3 µM, […]",53.32%
CN(CCNC(=O)Nc1cnn(C)c1)Cc1ccc(F)cc1,Percent Effect,"30.3 µM, […]",-44.73%
CN(CCNC(=O)Nc1ccn(C)n1)Cc1ccc(F)cc1,Percent Effect,"30.3 µM, […]",-20.54%
CCSCc1cccc(NC2CCN(C)C2=O)c1 (stereo unspecified),Percent Effect,"30.3 µM, […]",-1.156%
COCCCN(C)c1cc(C(F)(F)F)nc(-c2cccnc2)n1,Percent Effect,"30.3 µM, […]",1.301%
Cl.c1ccc(-c2ccc(C3CNCCO3)nc2)cc1 (stereo unspecified),Percent Effect,"30 µM, 30.03 µM",21.61%
CCNC(=O)N(Cc1ccoc1)C1CCCCC1,Percent Effect,"30.3 µM, […]",-8.85%
COc1cc(CSc2nnc(N)n2C2CC2)ccc1SC,Percent Effect,"30.3 µM, […]",3.668%
CC(C)(C)c1ncc(C(=O)N2CCC(N3CCSCC3)CC2)c(O)n1,Percent Effect,"30.3 µM, […]",-1.593%
NC(=O)C(CNC(=O)Cc1ccc(F)cc1)Cc1ccc(F)cc1 (stereo unspecified),Percent Effect,"30 µM, 30.03 µM",16.98%
Cc1ccc(CC(=O)NCC(Cc2ccc(F)cc2)C(N)=O)cn1 (stereo unspecified),Percent Effect,"30.3 µM, […]",53.64%
NC(=O)C(CNC(=O)Cc1ccsc1)Cc1ccc(F)cc1 (stereo unspecified),Percent Effect,"30.3 µM, […]",32.76%
